From ChEMBL document CHEMBL1961873, “Compounds: GSK PKIS; Assays: Nanosyn kinase panel” (2012)
Values joined by “and” are separate entries in the source; they are usually repeats but may differ in a detail not shown here. Equal entries are not always repeated.

target: T1, Tyrosine-protein kinase ITK/TSK (Homo sapiens) (UniProt Q08881); settings: at 1 µM;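 also: values are mean percent inhibition of ITK from the GSK PKIS screen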
T1 sequence (whole entry): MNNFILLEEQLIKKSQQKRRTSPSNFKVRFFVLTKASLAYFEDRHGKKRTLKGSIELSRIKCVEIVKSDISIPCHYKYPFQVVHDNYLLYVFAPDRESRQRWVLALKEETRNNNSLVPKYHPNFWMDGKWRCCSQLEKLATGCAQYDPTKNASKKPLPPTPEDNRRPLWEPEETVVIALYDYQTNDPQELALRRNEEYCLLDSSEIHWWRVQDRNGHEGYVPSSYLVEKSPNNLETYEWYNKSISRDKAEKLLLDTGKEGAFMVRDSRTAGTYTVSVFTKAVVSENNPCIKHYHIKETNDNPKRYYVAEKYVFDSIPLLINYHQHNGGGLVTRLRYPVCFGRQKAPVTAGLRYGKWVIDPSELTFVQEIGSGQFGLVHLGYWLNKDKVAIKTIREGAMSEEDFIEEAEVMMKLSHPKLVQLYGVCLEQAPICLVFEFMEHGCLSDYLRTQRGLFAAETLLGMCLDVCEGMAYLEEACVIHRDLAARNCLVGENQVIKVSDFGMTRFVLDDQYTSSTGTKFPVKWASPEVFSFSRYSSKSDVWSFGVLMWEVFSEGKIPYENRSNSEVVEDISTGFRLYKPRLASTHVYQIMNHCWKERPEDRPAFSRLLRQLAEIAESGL

Row | SMILES | inhibition
1 | O=C(O[C@H]1CN[C@H](C#Cc2cc3ncnc(Nc4ccc5c(cnn5Cc5ccccc5)c4)c3s2)C1)N1CCOCC1 | -0.49%
2 | COc1ccc(Nc2ncc(-c3ccccc3)o2)cc1OC | 3.7%
3 | COc1cc(N2CCN(C(C)C)CC2)ccc1Nc1nc(Nc2cccc(F)c2C(=O)O)c2cc[nH]c2n1 | 5.92%
4 | COc1ccccc1-c1cc(/C=C2\C(=O)Nc3ncc(Br)cc32)cc(Br)c1O | 3.95%
5 | FC(F)(F)CNc1nccc(-c2cnn3ncccc23)n1 | 1%
6 | CN1CCC(n2cnc(-c3ccc(F)cc3)c2-c2ccnc(NCCO)n2)CC1 | 2.24%
7 | CS(=O)(=O)CCNCc1ccc(-c2ccc3ncnc(Nc4ccc(OCc5cccc(C(F)(F)F)c5)cc4)c3c2)o1 | 1.4%
8 | COc1c(C(N)=O)cc(-c2ccc(Cl)cc2)cc1-c1ccc(S(N)(=O)=O)cc1 | 2.4%
9 | Cc1nnc(-c2cccc(-c3ccc(C(=O)NCC4CC4)cc3)c2)o1 | 2.05%
10 | O=C(O[C@H]1CN[C@H](C#Cc2cc3ncnc(Nc4ccc5c(ccn5Cc5cc(F)ccc5F)c4)c3s2)C1)N1CCOCC1 | 2.55%
11 | CS(=O)(=O)Nc1ccc(-c2ccc3c(NC(=O)C4CC4)n[nH]c3c2)cc1 | 4.27%
12 | CN1CCC(C(=O)Nc2n[nH]c3nc(-c4ccc(O)cc4)c(Br)cc23)CC1 | -1.94% and 1.71%
13 | O=C(O[C@H]1CN[C@H](C#Cc2cc3ncnc(Nc4ccc(OCc5cccc(F)c5)c(Cl)c4)c3s2)C1)N1CCOCC1 | 2.04%
14 | CCCNc1cccc(-n2ncc3c(N/N=C/c4ccncc4)ncnc32)c1 | 10.8%
15 | COc1cccc(Nc2nccc(-c3cnn4ncccc34)n2)c1 | 6.45%
16 | N#Cc1ccc2c(-c3ccnc(NC4CC4)n3)c(-c3ccc(F)cc3)nn2c1 | 0.51%

Row | SMILES | inhibition
17 | CNC(=O)c1ncccc1Nc1nc(Nc2cc3c(cc2OC)CCCN3C(=O)CN(C)C)nc2[nH]ccc12 | 2.8%
18 | CC1(C)CC(n2cnc(-c3ccc(F)cc3)c2-c2ccnc(N)n2)CC(C)(C)N1 | 0.97%
19 | COc1ccc2ncn(-c3cc(O[C@H](C)c4ccccc4C(F)(F)F)c(C(N)=O)s3)c2c1 | 1.39%
20 | CC(C)c1ccc(-c2cc(-c3c[nH]nc3-c3ccccn3)ccn2)cc1 | 1.69%
21 | CN1CCN(Cc2ccc(-c3cc4ncnc(Nc5ccc(OCc6cccc(F)c6)c(Cl)c5)c4s3)o2)CC1 | 2.43% and 2.68%
22 | NS(=O)(=O)c1ccc(N/N=C2\C(=O)Nc3cccc(CCc4ccncc4)c32)cc1 | 2.79%
23 | N#Cc1cccc(Nc2ncc(-c3ccccc3)o2)c1 | 2.42%
24 | CNC(=O)c1cncc(/C=C/c2ccccc2C)c1 | 2.59%
25 | Nc1ncnc2occ(-c3ccc(NC(=O)Nc4cc(C(F)(F)F)ccc4F)cc3)c12 | 7.9% and 3.04%
26 | Cc1cc(O)cc(C)c1/C=C/c1cncc(C(=O)OC(C)(C)C)c1 | 2.71%
27 | COc1ccc(-c2nn3ncccc3c2-c2ccnc(Nc3ccc(F)c(F)c3)n2)cc1 | 3.13%
28 | O=C(Nc1n[nH]c2nnc(-c3cccnc3)cc12)C1CC1 | 2.49%
29 | c1ccc(-c2n[nH]cc2-c2ccnc(-c3ccc(OCCn4ccnc4)cc3)c2)nc1 | 2.03%
30 | CS(=O)(=O)Nc1ccc(-c2cc(-c3ccccc3)cc(C(N)=O)c2N)cc1 | 0.76%
31 | OCCCNc1nccc(-c2c(-c3ccc(F)cc3)nn3cc(C(F)(F)F)ccc23)n1 | 0.19%

target: Tyrosine-protein kinase JAK1 (Homo sapiens) (UniProt P23458); settings: at 0.1 µM
Sequence (P23458 whole entry): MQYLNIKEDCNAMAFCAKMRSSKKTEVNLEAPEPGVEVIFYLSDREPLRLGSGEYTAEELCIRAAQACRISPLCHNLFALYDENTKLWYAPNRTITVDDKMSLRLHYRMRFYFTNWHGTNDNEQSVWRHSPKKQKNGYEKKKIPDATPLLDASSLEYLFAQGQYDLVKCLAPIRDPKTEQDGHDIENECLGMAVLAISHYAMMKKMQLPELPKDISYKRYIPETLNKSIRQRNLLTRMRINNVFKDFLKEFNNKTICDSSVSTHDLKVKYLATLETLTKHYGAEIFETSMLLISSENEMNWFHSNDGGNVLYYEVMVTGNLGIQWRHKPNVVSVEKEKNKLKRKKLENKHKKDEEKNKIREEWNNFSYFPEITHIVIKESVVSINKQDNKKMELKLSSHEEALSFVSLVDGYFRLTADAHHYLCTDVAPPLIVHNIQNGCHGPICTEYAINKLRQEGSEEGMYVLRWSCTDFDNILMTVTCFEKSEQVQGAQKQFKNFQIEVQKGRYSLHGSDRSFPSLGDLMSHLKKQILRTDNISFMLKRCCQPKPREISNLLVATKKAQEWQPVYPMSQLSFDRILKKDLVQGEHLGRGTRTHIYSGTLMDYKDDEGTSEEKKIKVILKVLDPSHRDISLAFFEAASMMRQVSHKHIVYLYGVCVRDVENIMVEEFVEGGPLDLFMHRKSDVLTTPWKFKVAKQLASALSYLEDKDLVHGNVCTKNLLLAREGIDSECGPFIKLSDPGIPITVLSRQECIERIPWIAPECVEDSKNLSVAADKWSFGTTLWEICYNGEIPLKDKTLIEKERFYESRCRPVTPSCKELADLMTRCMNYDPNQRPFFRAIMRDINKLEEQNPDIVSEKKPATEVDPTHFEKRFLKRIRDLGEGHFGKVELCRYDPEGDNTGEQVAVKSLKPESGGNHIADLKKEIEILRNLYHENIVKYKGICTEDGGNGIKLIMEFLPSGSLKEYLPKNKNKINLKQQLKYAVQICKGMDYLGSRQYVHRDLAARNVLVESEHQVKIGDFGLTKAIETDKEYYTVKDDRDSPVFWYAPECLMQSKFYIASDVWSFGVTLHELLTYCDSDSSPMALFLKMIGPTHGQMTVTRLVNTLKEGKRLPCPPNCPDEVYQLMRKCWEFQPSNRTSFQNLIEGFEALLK

Row | SMILES | inhibition
32 | O=C(O[C@H]1CN[C@H](C#Cc2cc3ncnc(Nc4ccc5c(cnn5Cc5ccccc5)c4)c3s2)C1)N1CCOCC1 | 0.1%
33 | COc1ccc(Nc2ncc(-c3ccccc3)o2)cc1OC | 0.7%
34 | COc1cc(N2CCN(C(C)C)CC2)ccc1Nc1nc(Nc2cccc(F)c2C(=O)O)c2cc[nH]c2n1 | 4.17%
35 | COc1ccccc1-c1cc(/C=C2\C(=O)Nc3ncc(Br)cc32)cc(Br)c1O | 2.55%
36 | FC(F)(F)CNc1nccc(-c2cnn3ncccc23)n1 | 1.9%
37 | CN1CCC(n2cnc(-c3ccc(F)cc3)c2-c2ccnc(NCCO)n2)CC1 | 4.93%
38 | CS(=O)(=O)CCNCc1ccc(-c2ccc3ncnc(Nc4ccc(OCc5cccc(C(F)(F)F)c5)cc4)c3c2)o1 | 1.68%
39 | COc1c(C(N)=O)cc(-c2ccc(Cl)cc2)cc1-c1ccc(S(N)(=O)=O)cc1 | 1.1%
40 | Cc1nnc(-c2cccc(-c3ccc(C(=O)NCC4CC4)cc3)c2)o1 | 2.76%
41 | O=C(O[C@H]1CN[C@H](C#Cc2cc3ncnc(Nc4ccc5c(ccn5Cc5cc(F)ccc5F)c4)c3s2)C1)N1CCOCC1 | 5.05%
42 | CS(=O)(=O)Nc1ccc(-c2ccc3c(NC(=O)C4CC4)n[nH]c3c2)cc1 | 2.35%
43 | CN1CCC(C(=O)Nc2n[nH]c3nc(-c4ccc(O)cc4)c(Br)cc23)CC1 | 2.37% and 1.02%
44 | O=C(O[C@H]1CN[C@H](C#Cc2cc3ncnc(Nc4ccc(OCc5cccc(F)c5)c(Cl)c4)c3s2)C1)N1CCOCC1 | 5.13%
45 | CCCNc1cccc(-n2ncc3c(N/N=C/c4ccncc4)ncnc32)c1 | 6.59%
46 | COc1cccc(Nc2nccc(-c3cnn4ncccc34)n2)c1 | -0.13%
47 | N#Cc1ccc2c(-c3ccnc(NC4CC4)n3)c(-c3ccc(F)cc3)nn2c1 | 0.46%

Row | SMILES | inhibition
48 | CNC(=O)c1ncccc1Nc1nc(Nc2cc3c(cc2OC)CCCN3C(=O)CN(C)C)nc2[nH]ccc12 | 4.62%
49 | CC1(C)CC(n2cnc(-c3ccc(F)cc3)c2-c2ccnc(N)n2)CC(C)(C)N1 | -2.83%
50 | COc1ccc2ncn(-c3cc(O[C@H](C)c4ccccc4C(F)(F)F)c(C(N)=O)s3)c2c1 | -0.98%
51 | CC(C)c1ccc(-c2cc(-c3c[nH]nc3-c3ccccn3)ccn2)cc1 | -1.37%
52 | CN1CCN(Cc2ccc(-c3cc4ncnc(Nc5ccc(OCc6cccc(F)c6)c(Cl)c5)c4s3)o2)CC1 | 1.06% and 6.88%
53 | NS(=O)(=O)c1ccc(N/N=C2\C(=O)Nc3cccc(CCc4ccncc4)c32)cc1 | -0.35%
54 | N#Cc1cccc(Nc2ncc(-c3ccccc3)o2)c1 | 0.52%
55 | CNC(=O)c1cncc(/C=C/c2ccccc2C)c1 | 6.31%
56 | Nc1ncnc2occ(-c3ccc(NC(=O)Nc4cc(C(F)(F)F)ccc4F)cc3)c12 | -0.01% and -6.67%
57 | Cc1cc(O)cc(C)c1/C=C/c1cncc(C(=O)OC(C)(C)C)c1 | 1.99%
58 | COc1ccc(-c2nn3ncccc3c2-c2ccnc(Nc3ccc(F)c(F)c3)n2)cc1 | 3.71%
59 | O=C(Nc1n[nH]c2nnc(-c3cccnc3)cc12)C1CC1 | 1.49%
60 | c1ccc(-c2n[nH]cc2-c2ccnc(-c3ccc(OCCn4ccnc4)cc3)c2)nc1 | 0.34%
61 | CS(=O)(=O)Nc1ccc(-c2cc(-c3ccccc3)cc(C(N)=O)c2N)cc1 | 0.16%
62 | OCCCNc1nccc(-c2c(-c3ccc(F)cc3)nn3cc(C(F)(F)F)ccc23)n1 | -0.95%
